According to PubChem BioAssay (NCI):
The panel holds about 83,000 compounds, 20% with a hit somewhere; the sample as a whole holds those more often.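 In brief: 96-well plates, 48 h treatment, single concentration, percent growth endpoint.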 Values without a mark were called inactive. The source made the active and inactive calls. Rule for the calls: active = growth percent below 10; inactive = the rest.

The compounds below were run on MDA-MB-468 breast (assay: NCI-60 one-dose screen, 48 h (100 = growth as untreated, 0 = no growth, -100 = all killed)). Details: 10 µM unless noted.

Row | SMILES | growth
1 | Nc1nc(Nc2ccc(OCc3cccc(F)c3)cc2)c2c(n1)[nH]c1ccc(O)cc12 | -17.2% (active)
2 | CCN(CC)CCNc1ccc([N+](=O)[O-])c2sc3ccccc3c(=O)c12 | 1.4% (active)
3 | COc1ccc(N2CCN(c3ccc(NC4=C(Cl)C(=O)c5ncccc5C4=O)cc3)CC2)cc1 | -53.9% (active)
4 | CS(=O)CC(=N\O)/C(CS(C)=O)=N\O (stereo not given) | 104%
5 | O=C(/C=C\c1ccccc1Cl)c1ccccc1 | 87.5%
6 | NS(=O)(=O)c1ccc(Nc2nc(Nc3ccccc3)nc3nnc(SCC(=O)NC4CCCCC4)n23)cc1 | 104%
7 | COCCNC1=C(Cl)C(=O)c2ccccc2C1=O | 76.8%
8 | CCOC(=O)C1=C(C)NC(C)=C(C(=O)OCC)C1(C)C | 98.8%
9 | NC(=O)CN1C(=O)c2ccccc2C1=O | 107%
10 | O=S(=O)(Nc1ccc2ccccc2c1)c1ccc(-c2cnc(C3CC3)o2)cc1 | 6.05% (active)
11 | CCOC(=O)c1c(NC(=O)c2cccc(C(F)(F)F)c2)sc2c(CN3CCN(C)CC3)c(O)ccc12 | -2.41% (active)
12 | OC(CBr)c1ccnc2ccccc12 (stereo not given) | 100%
13 | Cc1cccc(N2CCN(C(=S)c3ccc4c(c3)OCO4)CC2)c1 | -37.6% (active)
14 | CCCCCCCCCCCCCCCCCC(=O)Nc1ccc(O)cc1 | 103%
15 | Cc1c2cccnc2c(C)c2c1c1cc(CO)ccc1n2C | -48.7% (active)
16 | CC1CC=CCC1C1OCC(C)(C)CO1 (stereo not given) | 105%
17 | O=c1nc(Nc2nc3ccccc3s2)[nH]c(=O)c2ccccc12 | 99.4%
18 | Nc1nc2cc(O)ccc2n2cc3c(F)cccc3c12 | 18.6%
19 | Nc1c(C(=O)Nc2ccncc2)sc2nc3c(cc12)CCCCCCCC3 | -75.7% (active)
20 | CC(=O)Nc1nc2c(c(N)c1C#N)C(c1cccc(Cl)c1)C1=C(CCCC1=O)N2c1sc2c(c1C#N)CCCC2 (stereo not given) | 47.7%

Row | SMILES | growth
21 | CCCSc1nc(Nc2ccc(/C(C)=N\NC(N)=S)cc2)c(C#N)c(-c2ccc(OC)cc2)n1 | 93.1%
22 | COc1cccc(C(=O)N(c2ccc(F)c(F)c2)C(C(=O)NC(C)(C)C)c2cc3c(C)cc(C)cc3nc2Cl)c1 (stereo not given) | 35.2%
23 | C=C1C(=O)O[C@H]2[C@H]1CC/C(Cn1cc(CNCCc3c[nH]c4ccc(Cl)cc34)nn1)=C\CC[C@@]1(C)O[C@@H]21 | 19.6%
24 | CCN1C2=C(SC(=S)C1=C1SC(C(=O)OC)=C(C(=O)OC)S1)SC(=Nc1ccc(OC)cc1)C2=O | -78% (active)
25 | O=C(NCCN1CCOCC1)OCc1nc2nc(Cl)nc(N3CCOCC3)c2[nH]1 | 10.1%
26 | Clc1ccc(CCC(Cn2ccnc2)Sc2c(Cl)cccc2Cl)cc1 (stereo not given) | 36.9%
27 | ClC1C2CC(c3ccccc32)C1Cl (stereo not given) | 104%
28 | O=[N+]([O-])c1ccc(Nc2nc(NCCN3CCOCC3)ncc2[N+](=O)[O-])cc1 | 70.8%
29 | O=C1Nc2ccc(F)cc2C12Nc1cc(Cl)ccc1S2 (stereo not given) | 107%
30 | O=C(Nc1cccc(Cl)c1)OCC(COC(=O)Nc1cccc(Cl)c1)(COC(=O)Nc1cccc(Cl)c1)[N+](=O)[O-] | 16.5%
31 | N#C/C(=C\c1ccc(-c2cc(C(F)(F)F)ccc2Cl)o1)c1nc(-c2ccco2)cs1 | -3.16% (active)
32 | Nc1nc(N)c2c(n1)NC(c1ccccc1)C1CCc3ccccc3C1=N2 (stereo not given) | -12.7% (active)
33 | Cn1c([N+](=O)[O-])cnc1/C=C1\Oc2cc(Cl)ccc2C1=O | 68.7%
34 | O=C(O)c1cn(C2CC2)c2cc(N3CCN(C(=O)N/N=C/c4cccc5ccccc45)CC3)c(F)cc2c1=O | 103%
35 | O=Cc1ccc(Cl)c(Cl)c1 | 119%
36 | CCCCC/C(C=C(C#N)C#N)=C/c1ccccc1 | 97.9%
37 | C#COc1cccc(Nc2ncnc3cc(NC(=O)[C@@H](C)Cl)ccc23)c1 | 12% [6.25 µM]
38 | CS(=O)(=O)c1nccc(-c2c(-c3cccc(OCc4ccc(Cl)c(C(F)(F)F)c4)c3)nc3sccn23)n1 | -66.1% (active)
39 | CC(=O)c1cc(C(=O)N2c3ccccc3Sc3ccccc32)n2c1ccc1ccccc12 | 50.6%
40 | C=C1C(=O)O[C@H]2[C@H]1CC/C(COC(=O)NCc1ccc(Cn3c(=O)sn(CCCl)c3=O)cc1)=C\CC[C@@]1(C)O[C@@H]21 | 5.52% (active)
